The results in this text go back to PubChem BioAssay (Tox21).

A short description of assay [1]: qHTS assay for identifying genotoxic compounds that show differential cytotoxicity against isogenic chicken DT40 cell lines with known DNA damage response pathways - wild type cell line (AID 743012). Note: nearly all actives have a fitted effect of over 60% in size. Note: potency is the fitted concentration of half-maximal effect. The method in brief: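 Viability of DNA repair-proficient chicken DT40 cells was assessed by CellTiter-Glo luminescence following 40 h compound exposure at 37 C/5% CO2.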
(In general: qHTS replaces the single test concentration by a dilution series.)

A short description of assay [2]: qHTS assay for identifying genotoxic compounds that show differential cytotoxicity against isogenic chicken DT40 cell lines with known DNA damage response pathways - Rev3 mutant cell line (AID 743014). Note: nearly all actives have a fitted effect of over 55% in size. Note: potency is the fitted concentration of half-maximal effect.
The nature of assay [3]: qHTS assay for identifying genotoxic compounds that show differential cytotoxicity against isogenic chicken DT40 cell lines with known DNA damage response pathways - Rad54/Ku70 mutant cell line (AID 743015). Note: nearly all actives have a fitted effect of over 60% in size. Note: potency is the fitted concentration of half-maximal effect.
A short description of assay [4]: qHTS assay to identify small molecule antagonists of the androgen receptor (AR) signaling pathway - cell viability counter screen (AID 743033; note: nearly all actives have a fitted effect of over 45% in size; note: potency is the fitted concentration of half-maximal effect).
Assay [5] has as its target Androgen receptor (Homo sapiens) (UniProt P10275). The experiment in a line: qHTS assay to identify small molecule agonists of the androgen receptor (AR) signaling pathway using the MDA cell line (AID 743040; note: nearly all actives have a fitted effect of over 20% in size). The method in brief:
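Luciferase agonist assay: 16 h compound exposure at 37C without CO2 in MDA-kb2 AR-luc cells, whose MMTV promoter responds to both AR and GR. Luminescence measured after 30 min room-temperature incubation with ONE-Glo.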

Assay [6] is described as follows: qHTS assay to identify small molecule antagonists of the thyroid receptor (TR) signaling pathway - cell viability counter screen (AID 743064). Note: nearly all actives have a fitted effect of over 50% in size. Note: potency is the fitted concentration of half-maximal effect. The method in brief: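 Same-well viability check: GH3.TRE-Luc cells stimulated with 1 nM T3 alongside test compound for 23.5 h, followed by CellTiter-Fluor fluorescence.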
A short description of assay [7]: qHTS assay to identify small molecule antagonists of the thyroid receptor (TR) signaling pathway (AID 743065). Note: nearly all actives have a fitted effect of over 55% in size. Note: potency is the fitted concentration of half-maximal effect. In short, it runs like this: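 Antagonism measured as loss of luciferase signal in GH3 cells stably carrying a TRE-luciferase reporter, co-treated with compound and T3 (1 nM final) for 23.5 h at 37 C. Viability was read in the same well by CellTiter-Fluor.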

For assay [8], the system named is thyroid hormone receptor (rat, GH3 cells). The experiment in a line: qHTS assay to identify small molecule agonists of the thyroid receptor (TR) signaling pathway (AID 743066; calls by dose curve; note: potency is the fitted concentration of half-maximal effect).
Assay [9] in a line: qHTS assay to identify small molecule antagonists of the estrogen receptor alpha (ER-alpha) signaling pathway - cell viability counter screen (AID 743074; calls by dose curve;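 note: HEK293 cells carrying ER-alpha-UAS-bla reporter stimulated with 17beta-estradiol; nearly all actives have a fitted effect of over 45% in size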; note: potency is the fitted concentration of half-maximal effect).
Assay [10] has as its target Estrogen receptor (Homo sapiens) (UniProt P03372). The experiment in a line: qHTS assay to identify small molecule agonists of the estrogen receptor alpha (ER-alpha) signaling pathway (AID 743075; calls by dose curve;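 note: HEK293 GripTite cells with ER-alpha and UAS-driven beta-lactamase reporter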).
For the next assay, the target named is Aromatase (Homo sapiens) (UniProt P11511). The experiment in a line: qHTS assay to identify aromatase inhibitors (AID 743083). Note: nearly all actives have a fitted effect of over 55% in size. Note: potency is the fitted concentration of half-maximal effect.
Assay [11] in a line: qHTS assay to identify small molecule antagonists of the androgen receptor (AR) signaling pathway using the MDA cell line - cell viability counter screen (AID 743041; note: nearly all actives have a fitted effect of over 45% in size; note: potency is the fitted concentration of half-maximal effect). In short, it runs like this:
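Viability read by CellTiter-Fluor fluorescence in the same wells as the antagonist screen, added after 15.5 h of a 16 h, 37C exposure. Human breast carcinoma MDA-kb2 AR-luc cells, compounds co-dosed with agonist R1881.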

Assay [12] deals with Androgen receptor (Homo sapiens) (UniProt P10275). Description: qHTS assay to identify small molecule antagonists of the androgen receptor (AR) signaling pathway using the MDA cell line (AID 743042; note: nearly all actives have a fitted effect of over 55% in size; note: potency is the fitted concentration of half-maximal effect). The method in brief: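 Antagonist mode: compounds plus R1881 agonist added to MDA-kb2 AR-luc cells, incubated 16 h at 37C. Luciferase reporter luminescence quantified, with multiplexed CellTiter-Fluor readout for cell viability.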

Assay [13] deals with Estrogen receptor (Homo sapiens) (UniProt P03372). The experiment in a line: qHTS assay to identify small molecule antagonists of the estrogen receptor alpha (ER-alpha) signaling pathway (AID 743069; active = well fitted curve in the direction sought with a large enough effect in the signal ratio in the repeat runs, not every such curve was filed as active; inconclusive = weak or mixed curves, or effect the other way; inactive = no such curve, though single readings can be large or run the other way; the % refers to the signal ratio; note: potency is the fitted concentration of half-maximal effect). In short, it runs like this:
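Antagonist mode: compounds in DMSO were co-added with 17beta-estradiol to ER-alpha-bla HEK293 cells (2% charcoal-stripped serum) and left 18 h at 37C. Reporter inhibition was measured as FRET fluorescence after 2 h LiveBLAzer substrate at room temperature.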

Assay [14] in a line: qHTS assay to identify small molecule antagonists of the estrogen receptor alpha (ER-alpha) signaling pathway using the BG1 cell line (AID 743080; calls by dose curve;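 note: BG1 cells stimulated with 17beta-estradiol alongside compound; nearly all actives have a fitted effect of over 25% in size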; note: potency is the fitted concentration of half-maximal effect). The method in brief: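 Readout is ONE-Glo luminescence, taken 30 min at room temperature after reagent addition, preceded by a CellTiter-Fluor viability read; BG1-Luc-4E2 cells had received compound and 17beta-estradiol for 21.5 h at 37 C.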

The nature of assay [15]: qHTS assay to identify small molecule antagonists of the estrogen receptor alpha (ER-alpha) signaling pathway using the BG1 cell line - cell viability counter screen (AID 743081).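 Note: compound given together with 17beta-estradiol as the ER stimulus; series mostly up to about 70 µM; nearly all actives have a fitted effect of over 45% in size.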
Assay [16] deals with Estrogen receptor (Homo sapiens) (UniProt P03372). The experiment in a line: qHTS assay to identify small molecule agonists of the estrogen receptor alpha (ER-alpha) signaling pathway using the BG1 cell line (AID 743079). Note: nearly all actives have a fitted effect of over 20% in size. Note: potency is the fitted concentration of half-maximal effect.
In assay [17] the target is Androgen receptor (Homo sapiens) (UniProt P10275). The experiment in a line: qHTS assay to identify small molecule agonists of the androgen receptor (AR) signaling pathway (AID 743036; active = well fitted activation curve with a large enough effect in the signal ratio in the repeat runs, with a control signal flat, not every such curve was filed as active; inconclusive = weak or mixed curves, or effect the other way; inactive = no such curve, though single readings can be large or run the other way; the % refers to the signal ratio). In short, it runs like this: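 Agonist activity was scored by beta-lactamase reporter fluorescence in stably transfected HEK293 cells exposed to compounds for 16 h at 37C and 5% CO2. Substrate loading took 2 h at room temperature.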

Assay [18] shares this target. Description: qHTS assay to identify small molecule antagonists of the androgen receptor (AR) signaling pathway (AID 743035; active = well fitted inhibition curve with a large enough effect in the signal ratio in the repeat runs, not every such curve was filed as active; inconclusive = weak or mixed curves, or effect the other way; inactive = no such curve, though single readings can be large or run the other way; the % refers to the signal ratio; note: potency is the fitted concentration of half-maximal effect). In short, it runs like this: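 Reporter HEK293 cells were exposed to compounds and R1881 overnight (16 h, 37C); beta-lactamase activity was then quantified by FRET fluorescence.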

Several values for one entry are separate records, joined by “and”; a condition that tells them apart may be missing. Equal entries are not always repeated. Where a structure was tested more than once in an assay, its records may differ in their call. Activity calls are given as the source filed them. Unless noted, calls come from the whole dose curve; as a rule, active = well fitted curve in the direction sought with a large enough effect in the repeat runs; inconclusive = weak or mixed curves; inactive = no such curve, though single readings can be large; an effect the other way counts as inactive or inconclusive.

Androgen receptor (Homo sapiens), sequence (P10275 whole entry, looked up): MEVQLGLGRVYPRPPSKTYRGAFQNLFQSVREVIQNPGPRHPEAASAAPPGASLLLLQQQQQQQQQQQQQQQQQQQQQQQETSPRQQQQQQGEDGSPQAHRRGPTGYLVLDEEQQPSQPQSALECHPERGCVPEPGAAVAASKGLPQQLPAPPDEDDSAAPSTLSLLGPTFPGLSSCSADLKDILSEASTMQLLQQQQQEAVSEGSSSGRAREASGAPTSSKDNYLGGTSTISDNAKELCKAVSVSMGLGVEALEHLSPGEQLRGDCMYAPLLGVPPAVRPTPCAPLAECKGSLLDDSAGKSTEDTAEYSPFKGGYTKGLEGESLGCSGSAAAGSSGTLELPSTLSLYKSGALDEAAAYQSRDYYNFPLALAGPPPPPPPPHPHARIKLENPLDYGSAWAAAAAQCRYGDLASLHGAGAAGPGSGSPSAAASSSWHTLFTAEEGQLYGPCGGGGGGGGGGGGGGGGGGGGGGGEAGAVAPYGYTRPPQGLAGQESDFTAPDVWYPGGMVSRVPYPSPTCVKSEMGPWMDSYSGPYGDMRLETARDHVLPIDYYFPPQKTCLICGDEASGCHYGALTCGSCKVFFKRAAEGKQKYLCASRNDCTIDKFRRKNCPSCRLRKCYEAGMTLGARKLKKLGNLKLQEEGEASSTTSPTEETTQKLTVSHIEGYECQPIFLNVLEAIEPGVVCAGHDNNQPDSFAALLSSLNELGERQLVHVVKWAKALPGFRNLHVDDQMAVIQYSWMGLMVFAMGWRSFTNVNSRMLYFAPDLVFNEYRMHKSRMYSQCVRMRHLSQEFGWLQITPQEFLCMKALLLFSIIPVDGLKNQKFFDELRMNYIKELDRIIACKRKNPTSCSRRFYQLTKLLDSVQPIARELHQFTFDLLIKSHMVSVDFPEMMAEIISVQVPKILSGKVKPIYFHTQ
Estrogen receptor (Homo sapiens), sequence (P03372 whole entry, looked up): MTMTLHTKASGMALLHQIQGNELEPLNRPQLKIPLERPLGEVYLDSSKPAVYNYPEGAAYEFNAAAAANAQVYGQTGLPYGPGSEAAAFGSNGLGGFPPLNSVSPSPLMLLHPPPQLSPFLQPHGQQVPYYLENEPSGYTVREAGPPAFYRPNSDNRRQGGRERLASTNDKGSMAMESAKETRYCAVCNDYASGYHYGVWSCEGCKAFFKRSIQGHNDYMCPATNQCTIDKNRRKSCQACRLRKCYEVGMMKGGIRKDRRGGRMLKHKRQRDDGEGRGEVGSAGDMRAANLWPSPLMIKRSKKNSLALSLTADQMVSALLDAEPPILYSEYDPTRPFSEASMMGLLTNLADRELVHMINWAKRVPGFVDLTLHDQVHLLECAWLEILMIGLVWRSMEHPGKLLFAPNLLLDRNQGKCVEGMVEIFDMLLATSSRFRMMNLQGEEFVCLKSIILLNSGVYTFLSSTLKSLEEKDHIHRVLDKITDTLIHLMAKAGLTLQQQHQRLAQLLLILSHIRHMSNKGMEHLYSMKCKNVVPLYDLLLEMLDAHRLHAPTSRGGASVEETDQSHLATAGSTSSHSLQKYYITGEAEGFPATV
Aromatase (Homo sapiens), sequence (P11511 whole entry, looked up): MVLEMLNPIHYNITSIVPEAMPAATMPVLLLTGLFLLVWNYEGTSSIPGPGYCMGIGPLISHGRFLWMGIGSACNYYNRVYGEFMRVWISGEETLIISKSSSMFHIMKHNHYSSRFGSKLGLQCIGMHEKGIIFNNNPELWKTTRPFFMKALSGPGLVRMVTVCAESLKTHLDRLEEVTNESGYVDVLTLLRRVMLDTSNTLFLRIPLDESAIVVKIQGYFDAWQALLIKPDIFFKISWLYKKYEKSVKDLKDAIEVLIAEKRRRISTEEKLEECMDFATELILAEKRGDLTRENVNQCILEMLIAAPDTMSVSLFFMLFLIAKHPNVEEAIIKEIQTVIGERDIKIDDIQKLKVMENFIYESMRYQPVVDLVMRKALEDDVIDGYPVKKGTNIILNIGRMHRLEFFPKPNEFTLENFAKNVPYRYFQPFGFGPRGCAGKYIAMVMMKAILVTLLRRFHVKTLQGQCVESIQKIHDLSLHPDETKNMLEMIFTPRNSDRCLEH

On to `NCc1cccc(C2CCN(C(=O)c3ccc(C#Cc4ccccc4F)o3)CC2)c1`, for which the Potency in assay [1] was 17.2 µM (active); in [2], 30.6 µM (active); in assay [3] it was 17.2 µM (active); in assay [4] it was 21.9 µM (active); in assay [6] it was 7.7 µM (active); in assay [7], 7.7 µM (active). For the same compound, the Potency is 54.9 µM (active) in [9] and 68.6 µM (active) with Aromatase (Homo sapiens). Further, the Potency result in assay [5], in [8] and in assay [10] was “inactive” each time.
As for `CO[C@H](C(=O)[C@@H](O)[C@@H](C)O)C1Cc2cc3cc(O[C@H]4C[C@@H](O[C@H]5C[C@@H](O)[C@H](O)[C@@H](C)O5)[C@@H](O)[C@@H](C)O4)c(C)c(O)c3c(O)c2C(=O)[C@H]1O[C@H]1C[C@@H](O[C@H]2C[C@@H](O[C@H]3C[C@](C)(O)[C@H](O)[C@@H](C)O3)[C@H](O)[C@@H](C)O2)[C@H](O)[C@@H](C)O1` (some centres not stated), the Potency in assay [1] is 94.4 nM (active) and 47.3 nM (active); in [2] it was 84.1 nM (active) and 37.6 nM (active); in assay [3] it was 75 nM (active) and 33.5 nM (active); in assay [12] it was 473 nM (active) and 266 nM (active); in assay [7] it was 335 nM (active) and 237 nM (active); in assay [13], 301 nM [inconclusive] (active) and 190 nM [inconclusive] (active). In addition, the Potency in [14] was 266 nM (active) and 335 nM (active); in the assay with Aromatase (Homo sapiens), 841 nM (active) and 668 nM (active). The Potency entry in assay [4], in [5], in assay [11], in [9], in assay [10] and in [15] was “inactive” throughout.
Take `O=[N+]([O-])c1ccc(O)c2ncccc12`: the Potency was 2.98 µM (active) in assay [1]; 2.66 µM (active) in assay [2]; 5.31 µM (active) in [3]; 10.7 µM (active) in assay [4]; 11.9 µM (active) in assay [11]; 5.31 µM (active) in [6]. Besides, the Potency in assay [7] was 4.73 µM (active); with Aromatase (Homo sapiens), 7.5 µM (active).
In the case of `CCC(C)(C)c1ccc(CC(C)CN2C[C@@H](C)O[C@@H](C)C2)cc1` (some centres not stated), the Potency in assay [1] was 0.841 µM (active); in [2], 0.668 µM (active); in assay [3] it was 0.841 µM (active); in assay [6], 11.9 µM (active); in assay [7] it was 11.9 µM (active); in assay [14] it was 29.8 µM (active). Further, the Potency entry in [4], in assay [10] and in [15] was “inactive” in each case.
Take `COC(=O)[C@H]1[C@H]2C[C@H]3c4[nH]c5ccccc5c4CCN3C[C@H]2CC[C@@H]1O`: the Potency result in assay [1], in assay [2], in assay [3], in [4], in assay [11] and in assay [6] was “inactive” throughout. Further, the Potency entry in [7], in assay [8], in assay [13], in assay [9], in assay [10] and in assay [16] was “inactive” in each case. Besides, the Potency entry (in assay [14]; in assay [15]; in the assay with Aromatase (Homo sapiens)) was “inactive” in each case.
Take `C[C@@H]1C(=O)NC2=Nc3cccc(Cl)c3CN21`: the Potency entry in assay [1], in assay [2], in [3], in [4], in [17] and in assay [5] was “inactive” throughout. Besides, the Potency result in [11], in [12], in assay [6], in assay [7], in assay [8] and in [9] was “inactive” each time. Moreover, the Potency entry (in assay [15]; with Aromatase (Homo sapiens)) was “inactive” in each case.
As to `SC1CCCCC1`, the Potency entry in [1], in assay [2], in [3], in assay [4], in assay [11] and in assay [6] was “inactive” in each case. In addition, the Potency result (in assay [7]; in [8]; in assay [9]; in assay [15]; with Aromatase (Homo sapiens)) was “inactive” in each case.
For `C[C@H]1O[C@@H](O[C@H]2CC[C@@]3(C)[C@H](CC[C@@H]4[C@@H]3C[C@@H](O)[C@]3(C)[C@@H](C5=CC(=O)OC5)CC[C@]43O)C2)C[C@H](O)[C@@H]1O[C@H]1C[C@H](O)[C@H](O[C@H]2C[C@H](O)[C@H](O[C@@H]3O[C@H](CO)[C@@H](O)[C@H](O)[C@H]3O)[C@@H](C)O2)[C@@H](C)O1`, the Potency in assay [1] is 1.33 µM (active); in assay [2] it was 1.33 µM (active); in assay [3], 1.5 µM (active); in assay [4] it was 0.268 µM (active); in assay [18], 1.2 µM (active); in assay [9], 0.268 µM (active). For the same compound, the Potency entry (in [11]; in assay [7]; in assay [8]; in assay [10]; in [15]; in the assay with Aromatase (Homo sapiens)) was “inactive” each time.
`CCCCCCOC(=O)c1cccnc1`: the Potency entry in assay [1], in assay [2], in assay [3], in assay [4], in [11] and in assay [6] was “inactive” throughout. Moreover, the Potency result in assay [7], in assay [8], in assay [13], in assay [10], in [16] and in assay [14] was “inactive” in each case. Further, the Potency entry (in assay [15]; in the assay with Aromatase (Homo sapiens)) was “inactive” in each case.
On to `CCCCCCCC[N+](C)(C)CCCCCCCC`, for which the Potency was 668 nM (active) and 531 nM (active) in [1]; 1.19 µM (active) and 1.06 µM (active) in assay [2]; 1.33 µM (active) and 944 nM (active) in assay [3]; 16.9 µM (active) and 12 µM (active) in assay [4]; 21.1 µM (active) in [11]; 21.1 µM (active) in [6]. The Potency in assay [7] is 11.9 µM (active) and 13.3 µM (active); in assay [14], 29.8 µM (active); with Aromatase (Homo sapiens) it was 29.8 µM (active) and 26.6 µM (active). The Potency result in assay [10] and in [15] was “inactive” each time.
For the compound `CC(=O)OCC(=O)[C@@]1(O)CC[C@H]2[C@@H]3CCC4=CC(=O)CC[C@]4(C)C3=CC[C@@]21C`, the Potency entry in [1], in [2], in assay [3], in [4], in assay [11] and in [6] was “inactive” in each case. Further, the Potency result in assay [7], in [8], in assay [13], in [9], in [10] and in assay [14] was “inactive” throughout. Further, the Potency result (in assay [15]; with Aromatase (Homo sapiens)) was “inactive” throughout. In assay [16], the Potency was 29.8 µM (active).
For `O=C1OC(O)C(C(Cl)Cl)=C1Cl` (configuration not stated), the Potency in assay [1] is 17.8 µM (active); in assay [2], 1.26 µM (active); in assay [3], 19.9 µM (active); in assay [4] it was 22.5 µM (active); in assay [6] it was 31.6 µM (active); in [7] it was 22.4 µM (active). The Potency result in [11], in [8], in [9], in assay [16], in assay [14] and in assay [15] was “inactive” each time.
`CSCC[C@H](NC(=O)[C@H](Cc1ccc(OS(=O)(=O)O)cc1)NC(=O)[C@@H](N)CC(=O)O)C(=O)NCC(=O)N[C@@H](Cc1c[nH]c2ccccc12)C(=O)N[C@@H](CCSC)C(=O)N[C@@H](CC(=O)O)C(=O)N[C@@H](Cc1ccccc1)C(N)=O`: the Potency result in assay [1], in assay [2], in assay [3], in assay [4], in assay [11] and in assay [6] was “inactive” in each case. For the same compound, the Potency entry (in assay [7]; in assay [9]; in assay [15]; with Aromatase (Homo sapiens)) was “inactive” throughout. Also, the Potency result in assay [8] was “inactive and 11.9 µM (active)”.
